PubChem BioAssay (NCATS)
Records with an inconclusive call do not appear. Active and inactive are the calls of the source. Unless noted, calls follow the shape of the dose curve; as a rule, active = well fitted curve in the direction sought with a large enough effect; inconclusive = small, poorly fitted or top-dose-only effect, or another doubt; inactive = no such curve, though single readings can be large; an effect the other way counts as inactive or inconclusive.

Experiments:
[1] = molecular target: Peptidyl-prolyl cis-trans isomerase NIMA-interacting 1 (Homo sapiens) (UniProt Q13526); assay: qHTS Validation Assay to Find Inhibitors of Pin1 (AID 504536; active = well fitted inhibition curve with a large enough effect in the polarisation, with a control signal flat, not every such curve was filed as active; the % refers to the polarisation;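 also: 0% = full Pin1 enzyme wells and -100% = no-enzyme wells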)
Chain of Peptidyl-prolyl cis-trans isomerase NIMA-interacting 1 (Homo sapiens) (Q13526 whole entry, looked up): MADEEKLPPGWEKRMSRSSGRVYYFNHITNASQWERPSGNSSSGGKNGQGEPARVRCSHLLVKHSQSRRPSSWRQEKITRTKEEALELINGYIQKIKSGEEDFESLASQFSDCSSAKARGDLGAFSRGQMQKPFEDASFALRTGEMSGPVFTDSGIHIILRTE
In short: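 Fluorescence polarization competition: compounds (titration) displace HiFluor-488-labeled Pin1-1b peptide from Pin1 (0.3 uM final) in pH 7.5 HEPES buffer with DTT, 10 min at room temperature; %Activity normalized to no-enzyme wells, curves fitted.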

[2] = molecular target: Phosphoglycerate kinase, glycosomal (Trypanosoma brucei brucei) (UniProt P07378); assay: qHTS Validation Assay to Find Inhibitors of Phosphoglycerate Kinase (AID 504547); also: potency is read from the fitted curve at half-maximal effect
Chain of Phosphoglycerate kinase, glycosomal (Trypanosoma brucei brucei) (P07378 whole entry, looked up): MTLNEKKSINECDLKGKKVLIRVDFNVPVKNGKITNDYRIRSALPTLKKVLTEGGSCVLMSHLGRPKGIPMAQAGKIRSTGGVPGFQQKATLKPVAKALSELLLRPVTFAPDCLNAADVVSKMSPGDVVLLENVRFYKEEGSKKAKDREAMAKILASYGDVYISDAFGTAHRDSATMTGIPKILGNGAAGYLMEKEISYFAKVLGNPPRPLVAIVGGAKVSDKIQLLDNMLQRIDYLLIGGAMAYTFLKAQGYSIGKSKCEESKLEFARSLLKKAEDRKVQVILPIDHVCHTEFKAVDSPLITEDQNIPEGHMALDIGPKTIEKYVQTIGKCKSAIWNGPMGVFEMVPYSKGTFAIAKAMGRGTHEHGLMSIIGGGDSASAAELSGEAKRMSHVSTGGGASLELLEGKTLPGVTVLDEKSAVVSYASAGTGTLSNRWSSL
In short: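 Inhibition of the enzyme is judged by a Kinase-Glo Plus luminescent signal following a one-hour incubation at room temperature. Because 1,3-BPG is unstable, it is made in situ by GAPDH at 100nM final; no-PGK wells define the baseline.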

[3] = molecular target: phosphoglycerate mutase (Leishmania major) (UniProt Q4Q090); assay: qHTS Validation Assay to Find Inhibitors of Phosphoglycerate Mutase (AID 504548); also: series mostly up to about 58 µM; % is scaled to controls: 0 for no effect and ±100 for the full control effect
Chain of phosphoglycerate mutase (Leishmania major) (Q4Q090 1-553): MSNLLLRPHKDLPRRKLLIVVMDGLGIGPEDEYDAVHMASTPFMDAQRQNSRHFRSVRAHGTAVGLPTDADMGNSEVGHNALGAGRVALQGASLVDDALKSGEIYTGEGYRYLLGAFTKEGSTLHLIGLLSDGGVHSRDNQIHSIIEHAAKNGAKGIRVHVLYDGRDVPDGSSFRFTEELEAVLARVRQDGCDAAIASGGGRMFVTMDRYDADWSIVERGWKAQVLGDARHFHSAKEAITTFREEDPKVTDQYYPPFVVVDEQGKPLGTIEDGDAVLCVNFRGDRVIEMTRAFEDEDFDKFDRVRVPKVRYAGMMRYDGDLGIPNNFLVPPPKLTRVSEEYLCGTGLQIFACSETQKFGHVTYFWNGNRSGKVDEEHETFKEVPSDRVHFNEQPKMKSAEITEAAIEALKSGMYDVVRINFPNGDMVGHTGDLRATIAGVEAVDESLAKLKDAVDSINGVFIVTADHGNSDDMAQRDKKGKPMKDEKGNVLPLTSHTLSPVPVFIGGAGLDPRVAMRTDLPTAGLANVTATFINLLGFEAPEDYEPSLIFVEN
In short: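 Lm PGAM at 1.25 nM final with substrate in 100 mM TEA pH 7.6, 5 mM MgCl2, 0.01% Tween-20; 45 min at room temperature. Kinase-GloPlus added, 10 min, end-point luminescence read.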

[4] = molecular target: Ubiquitin carboxyl-terminal hydrolase 1 (Homo sapiens) (UniProt O94782); assay: Inhibitors of USP1/UAF1: Pilot qHTS (AID 504865); also: nearly all actives have a fitted effect of over 35% in size; also: potency is read from the fitted curve at half-maximal effect
Chain of Ubiquitin carboxyl-terminal hydrolase 1 (Homo sapiens) (O94782 whole entry, looked up): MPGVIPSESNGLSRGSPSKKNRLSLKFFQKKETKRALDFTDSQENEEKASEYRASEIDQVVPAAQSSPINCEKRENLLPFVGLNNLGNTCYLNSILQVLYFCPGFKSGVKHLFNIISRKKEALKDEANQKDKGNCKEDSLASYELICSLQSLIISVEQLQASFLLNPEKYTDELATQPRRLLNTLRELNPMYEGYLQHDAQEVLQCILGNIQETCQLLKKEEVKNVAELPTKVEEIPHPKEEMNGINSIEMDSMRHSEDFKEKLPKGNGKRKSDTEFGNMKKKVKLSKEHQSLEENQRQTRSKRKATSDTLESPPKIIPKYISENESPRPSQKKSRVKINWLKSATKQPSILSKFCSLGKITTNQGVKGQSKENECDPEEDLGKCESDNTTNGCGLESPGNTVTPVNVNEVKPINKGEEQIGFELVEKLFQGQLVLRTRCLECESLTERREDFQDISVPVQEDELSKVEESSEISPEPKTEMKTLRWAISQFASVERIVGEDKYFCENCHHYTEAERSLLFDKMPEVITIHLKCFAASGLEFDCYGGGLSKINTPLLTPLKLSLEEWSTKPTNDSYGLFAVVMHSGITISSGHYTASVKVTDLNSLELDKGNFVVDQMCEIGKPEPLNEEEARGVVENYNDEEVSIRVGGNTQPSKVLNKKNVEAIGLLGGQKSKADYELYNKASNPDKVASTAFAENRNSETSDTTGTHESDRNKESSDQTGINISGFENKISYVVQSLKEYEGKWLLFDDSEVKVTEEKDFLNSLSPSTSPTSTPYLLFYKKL
In short: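 Kinetic fluorescence assay: 1nM USP1/UAF1, 15 min compound preincubation, then 150nM Ub-Rho; 480/540 nm.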

[5] = qHTS for Inhibitors of ATXN expression: Validation of Cytotoxic Assay (AID 588349); also: potency is read from the fitted curve at half-maximal effect
In short: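 HEK293 cells were dosed with titrated compounds for 72 hr at 37 degrees C. Viability was read by CellTiter Glo luminescence, with intracellular ATP as the marker of cell survival.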

[6] = qHTS for Inhibitors of ATXN expression: Validation (AID 588378); also: nearly all actives have a fitted effect of over 75% in size; also: potency is read from the fitted curve at half-maximal effect
In short: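 Validation of ATXN2 expression inhibitors uses a cell-based luciferase fusion reporter in HEK293 cells, with 24 h compound exposure and paired viability (fluorescence) and reporter (luminescence) end-point reads.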

[7] = molecular target: Estrogen receptor (Homo sapiens) (UniProt P03372); assay: qHTS assay for small molecule agonists of estrogen receptor alpha signaling (AID 588514; calls by dose curve;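 also: 0% = vehicle only and 100% = reference agonist; nearly all actives have a fitted effect of over 70% in size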)
Chain of Estrogen receptor (Homo sapiens) (P03372 whole entry, looked up): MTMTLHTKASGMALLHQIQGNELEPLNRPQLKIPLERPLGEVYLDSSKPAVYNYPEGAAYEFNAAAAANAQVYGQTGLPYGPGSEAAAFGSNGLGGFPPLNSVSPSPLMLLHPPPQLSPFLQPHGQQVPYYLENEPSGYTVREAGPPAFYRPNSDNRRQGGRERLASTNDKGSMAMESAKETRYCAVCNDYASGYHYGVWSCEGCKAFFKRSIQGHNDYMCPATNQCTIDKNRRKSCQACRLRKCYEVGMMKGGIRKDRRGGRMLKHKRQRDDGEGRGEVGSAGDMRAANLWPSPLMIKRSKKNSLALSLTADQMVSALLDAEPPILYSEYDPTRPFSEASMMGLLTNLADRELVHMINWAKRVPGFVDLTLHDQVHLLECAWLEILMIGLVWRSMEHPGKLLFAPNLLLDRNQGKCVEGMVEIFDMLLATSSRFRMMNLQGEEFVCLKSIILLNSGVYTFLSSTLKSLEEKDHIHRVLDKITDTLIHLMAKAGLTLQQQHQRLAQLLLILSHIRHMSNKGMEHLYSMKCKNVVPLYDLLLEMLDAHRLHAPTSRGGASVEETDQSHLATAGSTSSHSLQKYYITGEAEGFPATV
In short: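 ER-alpha-UAS-bla GripTite HEK 293 cells in medium with 2% charcoal/dextran-treated FBS were treated with compound titrations at 37 C for 18 hrs; beta-lactamase reporter read by CCF4 fluorescence after 2 hrs at RT.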

[8] = molecular target: Estrogen receptor (Homo sapiens) (UniProt P03372); assay: qHTS assay for small molecule antagonists of estrogen receptor alpha signaling (AID 588513; active = well fitted curve in the direction sought with a large enough effect in the signal ratio, with a control signal flat, not every such curve was filed as active; the % refers to the signal ratio; also: % is scaled to controls: 0 for no effect and ±100 for the full control effect)
In short: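 Cells were plated at 5000/well and incubated 4 h at 37 C. Compounds were added as 1:2 dilution series, duplicates. 17-beta-estradiol (0.5nM final) was added for 18 h before CCF4 detection.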

[9] = molecular target: Androgen receptor (Homo sapiens) (UniProt P10275); assay: qHTS assay for small molecule agonists of androgen receptor signaling (AID 588515; active = well fitted curve in the direction sought with a large enough effect in the signal ratio, with a control signal flat; the % refers to the signal ratio; also: % is scaled to controls: 0 for no effect and ±100 for the full control effect); conditions: AR-UAS-bla HEK293, beta-lactamase ratio, agonist 16 h; hits give high values
Chain of Androgen receptor (Homo sapiens) (P10275 whole entry, looked up): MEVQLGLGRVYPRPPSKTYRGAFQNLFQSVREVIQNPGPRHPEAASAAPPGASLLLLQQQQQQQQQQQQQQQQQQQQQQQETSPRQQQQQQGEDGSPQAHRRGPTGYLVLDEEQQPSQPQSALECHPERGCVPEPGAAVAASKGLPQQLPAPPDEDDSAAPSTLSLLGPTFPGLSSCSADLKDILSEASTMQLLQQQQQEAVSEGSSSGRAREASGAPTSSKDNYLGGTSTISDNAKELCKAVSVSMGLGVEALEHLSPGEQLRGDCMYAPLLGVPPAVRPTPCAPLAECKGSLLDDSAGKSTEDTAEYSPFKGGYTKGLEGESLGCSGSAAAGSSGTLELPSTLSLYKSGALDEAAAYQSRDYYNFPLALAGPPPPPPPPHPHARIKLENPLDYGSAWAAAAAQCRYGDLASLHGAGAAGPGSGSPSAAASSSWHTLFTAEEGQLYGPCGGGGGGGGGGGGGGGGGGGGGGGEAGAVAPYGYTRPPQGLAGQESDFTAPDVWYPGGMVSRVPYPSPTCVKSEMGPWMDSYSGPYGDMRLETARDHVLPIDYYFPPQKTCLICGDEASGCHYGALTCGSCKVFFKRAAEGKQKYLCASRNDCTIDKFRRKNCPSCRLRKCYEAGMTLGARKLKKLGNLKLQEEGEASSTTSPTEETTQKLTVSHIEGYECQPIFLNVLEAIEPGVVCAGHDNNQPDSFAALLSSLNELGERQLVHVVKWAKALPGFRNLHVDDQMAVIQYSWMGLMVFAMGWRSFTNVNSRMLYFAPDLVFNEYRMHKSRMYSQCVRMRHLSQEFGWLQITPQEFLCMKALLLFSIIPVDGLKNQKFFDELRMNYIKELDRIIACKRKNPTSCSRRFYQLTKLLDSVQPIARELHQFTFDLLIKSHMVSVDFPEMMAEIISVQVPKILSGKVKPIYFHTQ
In short: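 EC50 and efficacy came from Hill fits of titrations (up to 92 uM) normalized to 30 nM R1881 as 100% and DMSO as 0%. Compound exposure was 16 h at 37 C on AR-UAS-bla HEK293 cells, with a 405/460/530 nm CCF4 fluorescence read.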

[10] = molecular target: Androgen receptor (Homo sapiens) (UniProt P10275); assay: qHTS assay for small molecule antagonists of androgen receptor signaling (AID 588516; active = well fitted curve in the direction sought with a large enough effect in the signal ratio, with a control signal flat, not every such curve was filed as active; the % refers to the signal ratio; also: % is scaled to controls: 0 for no effect and ±100 for the full control effect)
In short: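 Antagonist-mode qHTS: inhibition of R1881 (10 nM)-driven beta-lactamase expression in GripTite HEK 293 cells is measured after 16 h; values are Hill-derived IC50s normalized between R1881 and DMSO wells.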

NC(=O)c1cccc(N)c1
inactive: outcome [1] | Potency [2] | outcome [3] | Potency [4] | Potency [5] | Potency [6]

CCN(C)C(=O)Oc1cccc([C@H](C)N(C)C)c1
inactive: Potency [4]

CN(C)CCc1c[nH]c2ccc(CS(=O)(=O)N3CCCC3)cc12
inactive: Potency [4]

COC(=O)Nc1nc2ccc(S(=O)c3ccccc3)cc2[nH]1 (configuration not stated)
inactive: Potency [4]

COc1cc2ncnc(Nc3cccc(Cl)c3)c2cc1OC
inactive: outcome [1] | Potency [2] | outcome [3] | Potency [4] | Potency [5] | Potency [6]

CCN(CC)CCn1c(=O)c(Cc2ccc(OC)cc2)nc2ccccc21
inactive: outcome [1] | Potency [2] | outcome [3] | Potency [4] | Potency [5] | Potency [6]

CC1=C(C(=O)O)N2C(=O)[C@@H](NC(=O)C(N)c3ccccc3)[C@H]2SC1 (some centres not stated)
inactive: Potency [2] | outcome [3] | Potency [4] | Potency [5] | Potency [6]

Nc1nc(N)c2nc(CNc3ccc(C(=O)NC(CCC(=O)O)C(=O)O)cc3)cnc2n1 (configuration not stated)
inactive: outcome [3] | Potency [5] | Potency [6]

CCCc1nc(C)c2c(=O)[nH]c(-c3cc(S(=O)(=O)N4CCN(CC)CC4)ccc3OCC)nn12
inactive: Potency [4]

CCCCOc1ccc(CC(=O)NO)cc1
inactive: Potency [4]

O=C(O)C1CCCN(CCC=C(c2ccccc2)c2ccccc2)C1 (configuration not stated)
inactive: outcome [1] | Potency [2] | outcome [3] | Potency [4] | Potency [5] | Potency [6]

NC(=O)c1ccc2[nH]ccc2c1
inactive: outcome [1] | Potency [2] | outcome [3] | Potency [4] | Potency [5] | Potency [6]

Cc1cccc(Nc2ccncc2S(=O)(=O)NC(=O)NC(C)C)c1
inactive: Potency [4]

CC(=O)[C@H]1CC[C@H]2[C@@H]3CCC4=CC(=O)CC[C@]4(C)[C@H]3CC[C@]12C
inactive: outcome [1] | Potency [2] | outcome [3] | Potency [5] | Potency [6] | outcome [7]

N[C@@H](Cc1ccc(O)c(O)c1)C(=O)O
inactive: outcome [3] | Potency [4] | Potency [5] | Potency [6]
active: Potency [2] 9.53 µM

CNCC[C@H](Oc1cccc2ccccc12)c1cccs1
inactive: Potency [4]

CC(C)(Sc1cc(C(C)(C)C)c(O)c(C(C)(C)C)c1)Sc1cc(C(C)(C)C)c(O)c(C(C)(C)C)c1
inactive: Potency [4]

CCc1cc(C(N)=S)ccn1
inactive: Potency [4]

Cc1ccc(S(=O)(=O)N[C@@H](Cc2ccccc2)C(=O)CCl)cc1
active: Potency [4] 44.7 µM | Potency [5] 14.1 µM | Potency [6] 22.4 µM
inactive: outcome [1] | Potency [2] | outcome [3]

COc1nc(N)nc2c1ncn2[C@@H]1O[C@H](CO)[C@@H](O)[C@@H]1O
active: Potency [4] 22.4 µM

CCN(CC)CC#CCOC(=O)C(O)(c1ccccc1)C1CCCCC1 (configuration not stated)
inactive: outcome [1] | Potency [2] | outcome [3] | Potency [4] | Potency [6]

CC(C)NCC(O)c1ccc(NS(C)(=O)=O)cc1 (configuration not stated)
inactive: outcome [1] | Potency [2] | outcome [3] | Potency [4] | Potency [5] | Potency [6]

COc1cc2nc(N3CCCN(C)CC3)nc(NC3CCN(Cc4ccccc4)CC3)c2cc1OC
active: Potency [6] 7.94 µM
inactive: outcome [1] | Potency [2] | outcome [3] | Potency [4]

CCN1CCCC1CNC(=O)c1cc(S(N)(=O)=O)ccc1OC (configuration not stated)
inactive: outcome [1] | Potency [2] | outcome [3] | Potency [4] | Potency [5] | Potency [6]

CCn1cc(C(=O)O)c(=O)c2cc(F)c(N3CCNCC3)nc21
inactive: Potency [4]

OCc1ccc(-c2nn(Cc3ccccc3)c3ccccc23)o1
inactive: outcome [1] | Potency [2] | outcome [3] | Potency [4] | Potency [5]

CC1CC2C3CCC4=CC(=O)C=C[C@]4(C)[C@@]3(F)[C@@H](O)C[C@]2(C)[C@@]1(O)C(=O)CO (some centres not stated)
inactive: outcome [1] | Potency [2] | outcome [3] | Potency [4] | Potency [5] | Potency [6]

CCCCS(=N)(=O)CCC(N)C(=O)O (configuration not stated)
inactive: outcome [1] | Potency [2] | outcome [3] | Potency [4] | Potency [5] | Potency [6]

CC(N)C12CC3CC(CC(C3)C1)C2 (configuration not stated)
inactive: Potency [4]

Cc1ncc([N+](=O)[O-])n1CCO
inactive: Potency [4] | Potency [8] | outcome [7]

O=C(N[C@H](CO)[C@H](O)c1ccc([N+](=O)[O-])cc1)C(Cl)Cl
inactive: Potency [4] | Potency [8]

Cc1nnc(NS(=O)(=O)c2ccc(N)cc2)s1
inactive: Potency [4] | Potency [8] | outcome [7] | activation [9] -1.65% | outcome [10]

CCOCC(O)COc1ccc(NC(=O)CC[S+](C)C)cc1 (configuration not stated)
inactive: Potency [4]

O=C(O)c1cccnc1
inactive: Potency [4]

C[C@]12C=CC(=O)C=C1CC[C@@H]1[C@@H]2C(=O)C[C@@]2(C)[C@H]1CC[C@]2(O)C(=O)CO
inactive: Potency [4] | Potency [8] | outcome [7]

COc1ccc2c(c1)c(CC(=O)OCC(=O)O)c(C)n2C(=O)c1ccc(Cl)cc1
inactive: Potency [4]
